This note sets out measurements from PubChem BioAssay AID2156 (Johns Hopkins Ion Channel Center, 2009).

The whole screen tested about 310,000 compounds, of which about 3,400 (1.1%) were called active. The list comes from a sample in which actives are over-represented; it also holds similar structures and randomly drawn compounds. Unmarked numbers belong to inactive results.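 The calls were made as follows: active = fluorescence ratio B-score at most minus 3 library SDs, with starting brightness B-score within 2 library SDs (cut at about -5.5 in these data); inactive = the rest, inconclusive results apart.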 Peptide text beside a SMILES is read from it. * marks the point of attachment. OPac = O=C(CO*)c1ccccc1; Bz = O=C(c1ccccc1)*

In this assay the target is Potassium voltage-gated channel subfamily KQT member 2 (Rattus norvegicus) (UniProt O88943). Put plainly: KCNQ2 channel blockers in CHO-K1 cells – cell-based, FluxOR thallium flux, B-score, primary screen (AID 2156). The following applies: 20 min, at 10 µM; hits give low values.
Chain of Potassium voltage-gated channel subfamily KQT member 2 (Rattus norvegicus) (O88943 whole entry, looked up): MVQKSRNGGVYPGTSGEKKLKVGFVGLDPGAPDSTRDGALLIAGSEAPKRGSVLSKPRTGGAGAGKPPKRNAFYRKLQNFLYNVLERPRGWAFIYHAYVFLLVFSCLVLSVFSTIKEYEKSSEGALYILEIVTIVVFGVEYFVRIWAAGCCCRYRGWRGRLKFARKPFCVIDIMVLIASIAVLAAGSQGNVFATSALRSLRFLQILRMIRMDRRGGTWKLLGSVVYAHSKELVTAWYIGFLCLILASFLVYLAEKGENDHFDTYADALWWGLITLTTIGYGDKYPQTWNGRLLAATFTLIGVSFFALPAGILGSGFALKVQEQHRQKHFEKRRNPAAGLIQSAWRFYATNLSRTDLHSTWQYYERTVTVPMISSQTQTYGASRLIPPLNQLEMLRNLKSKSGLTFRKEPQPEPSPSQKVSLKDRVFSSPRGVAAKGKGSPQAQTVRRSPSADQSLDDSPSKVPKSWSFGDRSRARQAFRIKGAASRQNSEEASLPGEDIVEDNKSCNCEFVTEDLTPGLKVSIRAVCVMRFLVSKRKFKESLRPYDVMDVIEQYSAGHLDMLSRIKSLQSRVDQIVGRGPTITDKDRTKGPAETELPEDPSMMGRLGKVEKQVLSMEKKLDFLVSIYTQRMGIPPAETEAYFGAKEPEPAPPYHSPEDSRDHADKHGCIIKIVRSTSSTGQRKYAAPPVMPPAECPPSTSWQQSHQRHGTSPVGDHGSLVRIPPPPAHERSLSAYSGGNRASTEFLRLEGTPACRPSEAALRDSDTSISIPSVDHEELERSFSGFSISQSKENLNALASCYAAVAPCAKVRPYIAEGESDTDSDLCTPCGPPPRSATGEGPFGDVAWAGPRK
As for `Cc1ccc(S(=O)(=O)NCCC(=O)OCC(=O)N(C)c2ccccc2)cc1`, the B-score result was “inactive”.
For `CCCn1c(SCC(=O)Nc2cccc(C(=O)OCC)c2)nnc1-c1ccoc1C`, the B-score was -0.31.
As for `CC1(c2nnc(Cc3ccccc3)o2)CC(c2ccccc2F)=NO1` (configuration not stated), the B-score result was “inactive”.
Under `CC1CN(c2nc(-c3ccccc3)nnc2-c2ccccc2)CC(C)O1` (configuration not stated) stands -6.3 (active); under `CCOC(=O)C1CCc2nc3ccccc3c(=O)n21` (configuration not stated), “inactive”; under `C=CCOC(=O)C1=C(C)NC(SCC(=O)OCC)=C(C#N)C1c1ccc(C)cc1` (configuration not stated), -6.37 (active).
As for `CN1CCN(S(=O)(=O)c2ccc(Nc3ccc(F)cc3)nc2)CC1`, the B-score was -0.21.
As to `Cc1ccc(N2C(=O)C3CC3C2=O)cc1` (configuration not stated), the B-score result was “inactive”.
Turning to `O=C(Nc1cccc(F)c1)NC1CCCCCCC1`, the B-score is -1.17.
Then `Cc1ccc(S(=O)(=O)N2CCC(C(=O)NCCC3=CCCCC3)CC2)cc1C`, with “inactive”.
Then `CC1CCC(NC(=O)C2c3ccccc3C(=O)N2Cc2ccc3c(c2)OCO3)CC1` (configuration not stated), with -6.13 (active); and `CCOc1cc(N2CCOCC2)c(OCC)cc1NC(=O)COc1cccc2cccnc12`, with -3.14; and `O=C(Nc1ccccc1N1CCCC1)c1ccc(F)c(S(=O)(=O)N2CCOCC2)c1`, with -0.88.
Then `CC(Sc1nn(-c2ccc(Cl)cc2)c(=S)s1)C(=O)NCC1CCCO1` (configuration not stated), with -0.45; and `CCOC(=O)c1c(NC(=O)C2(C)Cc3ccccc3C(=O)O2)sc2c1CCCC2` (configuration not stated), with -5.8 (active); and `Cn1c(-c2ccc(F)cc2)cnc1SCC(=O)NNC(=O)Cc1ccccc1`, with “inactive”.
With `CC(OC(=O)CNC(=O)c1cccc(F)c1)C(=O)NC1CCCCC1C` (configuration not stated), the B-score result was “inactive”.
`O=C(c1cc2cc(F)ccc2[nH]1)N1CCN(c2ccc(F)cc2)CC1`: the B-score entry was “inactive”.
Turning to `O=C(NCC(=O)N1CCCC(C(F)(F)F)C1)c1ccccc1F` (configuration not stated), the B-score result is “inactive”.
`Cc1cccc(N(Cc2ccccc2)C(=O)c2cc(S(=O)(=O)N3CCOCC3)ccc2F)c1`: the B-score entry is “inactive”.
Then `COc1ccc(CN(C)C(C)C(=O)NC2CCCc3ccccc32)cc1` (configuration not stated), with -6.8 (active); and `CN(/N=C/c1ccccc1)C(=S)c1ccccc1`, with “inactive”.
For `Cc1ccc(CNC(=O)CN2CCN(Cc3ccc(Cl)cc3)C2=O)cc1`, the B-score is -0.18.
`Cc1ccc(C)c(NC(=O)C2Cc3ccccc3CN2C(=O)OCc2ccccc2)c1` (configuration not stated): the B-score is -6.25 (active).
Turning to `COC(OC)c1ccnc(SCc2ccccc2Cl)n1`, the B-score is -0.02.
`O=C(c1cc2ccccc2o1)N1CCN(c2cccc(C(F)(F)F)c2)CC1`: the B-score was -0.25.
Take `Cc1cc(C)c(NC(=O)C[N+](C)(C)CC(O)COc2cccc3ccccc23)c(C)c1` (configuration not stated): the B-score result was “inactive”.
Consider `COC(=O)C1=C(C)N(C(C)c2ccccc2)C(=O)/C1=C\c1ccco1` (configuration not stated), for which the B-score is -8.53 (active).
On to `COc1ccc(OC)c(/C(C)=N\NC(=O)c2cc3cc(Cl)ccc3n2C)c1`, for which the B-score is -8.07 (active).
Turning to `CCCOc1ccc(C2c3c(oc4cc(C)c(C)cc4c3=O)C(=O)N2CCCN2CCOCC2)cc1` (configuration not stated), the B-score is -0.39.
Then `CC1=CC(C)(C)Nc2ccc(OC(=O)CN3C(=O)C4CCCCC4C3=O)cc21` (configuration not stated), with -1.65; and `O=C(COc1cccc(Cl)c1)NCc1ccccc1`, with “inactive”; and `CCCn1nc(C(=O)NNC(=O)CSCC(=O)Nc2cc(C)on2)c2ccccc2c1=O`, with -2.13.
Consider `COc1ccccc1-c1n[nH]c2c1[C@H](C)CC[C@H]2C(C)C`, for which the B-score is -10.1 (active).
Then `COCCn1c(SC(C)C(=O)NC2CC2)nnc1-c1cccc(C)c1` (configuration not stated), with “inactive”; and `CC(C)n1c(COc2ccccc2)nc2ccccc21`, with -0.24; and `CCOC(=O)C(C)Sc1nc2ccccc2c(=O)n1CC1CCCCC1` (configuration not stated), with -10.1 (active).
For the compound `O=C(c1cccc([N+](=O)[O-])c1)N1CCN(Cc2ccccc2)CC1`, the B-score result was “inactive”.
Consider `O=C(NC1CCCCC1)C1c2ccccc2C(=O)N1Cc1ccco1` (configuration not stated), for which the B-score result is “inactive”.
Take `CCN(CC)CCOc1ccc2c(c1)C(=NNC(=O)c1ccccn1)c1cc(OCCN(CC)CC)ccc1-2`: the B-score was -7.1 (active).
As for `CC(C)N(C(=O)CSc1nc(COc2ccccc2)nc2ccccc12)C(C)C`, the B-score was -7.53 (active).
Turning to `CCOC(=O)C1=C(C)Nc2sc(C(=O)c3ccc(Br)cc3)c(N)c2C1c1ccc(C(=O)OC)cc1` (configuration not stated), the B-score was -6.56 (active).
For `Cc1ccc2nc(NC(=O)CSc3nc(=O)n(CCCN(C)C)c4c3CCC4)sc2c1`, the B-score entry was “inactive”.
For `CCOC(=O)C1CCN(C(c2cc3cc(C)cc(C)c3[nH]c2=O)c2nnnn2C2CCCCC2)CC1` (configuration not stated), the B-score was -1.94.
Under `O=C(CCC1CCCCC1)Nc1cc(C(F)(F)F)ccc1N1CCOCC1` stands -0.87; under `COc1cc(NC(=O)CSC(=S)N2CCCC2)c(OC)cc1Cl`, “inactive”.
Take `COc1ccccc1C(CNC(=O)c1cccc(NS(=O)(=O)c2ccc(Br)cc2)c1)N(C)C` (configuration not stated): the B-score is -0.89.
As for `CNS(=O)(=O)c1cccc(C(=O)NCC2CCCCC2)c1`, the B-score entry is “inactive”.
Under `COC(=O)[C@H](Cc1ccccc1)NC(=O)[C@@H]1C[C@H]1[C@@H](NC(=O)OCc1ccccc1)c1ccccc1` stands “inactive”; under `CCOc1ccc(S(=O)(=O)Nc2cccc(C(=O)NCC3(N4CCCCC4)CCCCC3)c2)cc1`, -0.94; under `COC(=O)[C@@]12CCCN1[C@H](c1ccc(-c3ccc(F)cc3)c(OC)c1)[C@H]1C(=O)N(C)C(=O)[C@H]12`, “inactive”.
Regarding `CC(=O)Nc1ccc(NC(=O)CSC2=NS(=O)(=O)c3ccccc3N2)cc1`, the B-score entry is “inactive”.
For `COc1cc(OC)cc(C(=O)NNC(=O)CNC(=O)c2ccc(Br)o2)c1`, the B-score is -1.49.
Turning to `O=C(Cc1ccccc1)N1N=C(c2ccncc2)CC1(O)C(F)(F)F` (configuration not stated), the B-score result was “inactive”.
For the compound `Fc1ccccc1C(c1nnnn1Cc1ccc2c(c1)OCO2)N1CCN(Cc2ccccc2)CC1` (configuration not stated), the B-score is -1.43.
Under `CCOc1ncccc1C(=O)NNC(=O)c1cccc(S(=O)(=O)Nc2ccccc2OC)c1` stands “inactive”; under `Clc1ccccc1SCc1nc2ccccc2[nH]1`, -5.77 (active).
As for `COc1ccc(C2CC(c3cccs3)=NN2C(=O)COC(=O)c2cc3ccccc3cc2O)cc1OC` (configuration not stated), the B-score entry is “inactive”.
For `O=C1c2oc3ccc(Br)cc3c(=O)c2C(c2cccc(F)c2)N1CCO` (configuration not stated), the B-score is -4.46.
Consider `COC(=O)CNC(=O)c1cc(-c2ccncc2)nc2ccccc12`, for which the B-score is -0.09.
Take `COc1ccc(OC)c(C(=O)c2ccc(Cl)cc2)c1`: the B-score result was “inactive”.
For `O=C(c1ccccc1Oc1ccccc1)N1CCN(c2ccc(F)cc2)CC1`, the B-score was -3.32.
Under `CCN(CC)S(=O)(=O)c1ccc(N2CCOCC2)c(NC(=O)C2CSC3(C)CCC(=O)N23)c1` (configuration not stated) stands “inactive”; under `COc1cc(/C=C/C(=O)N2c3ccccc3Sc3ccc(C(F)(F)F)cc32)cc(OC)c1OC`, -7.31 (active); under `CCc1ccc(-c2cc(C(=O)NCc3ccco3)c3ccccc3n2)s1`, -7.07 (active).
Under `Cc1ccc(S(=O)(=O)N2CCOCC2)cc1C(=O)NCc1ccc(F)cc1` stands “inactive”.
In the case of `Cc1cc(Cl)c2oc(C(=O)NC(C)c3ccncn3)c(C)c2c1` (configuration not stated), the B-score result is “inactive”.
Take `COc1ccc(NC(=O)N2CCCC2C(=O)NCc2ccccc2Cl)cc1` (configuration not stated): the B-score is -1.43.
Take `CCC/C=C(\CCC)C(NC(=O)Cc1ccccc1)c1ccc(C(=O)OC)cc1` (configuration not stated): the B-score is -7.39 (active).
Consider `N#CC1(NC(=O)COC(=O)CSc2ccc(F)cc2)CCCCC1`, for which the B-score result is “inactive”.
As to `COc1cccc(N2CC(C(=O)NCc3n[nH]c(=O)c4ccccc34)CC2=O)c1` (configuration not stated), the B-score entry was “inactive”.
Take `O=C(CCNC(=O)c1ccc(Br)cc1)Nc1cccc(S(=O)(=O)N2CCCCC2)c1`: the B-score was -0.11.
For `COc1cc(C(O)c2nc3ccccc3n2C)cc(OC)c1OC` (configuration not stated), the B-score is -0.53.
With `CCN1CCN(c2ccc(S(=O)(=O)N3CCCCC3)cc2NC(=O)c2cccc(NC(C)=O)c2)CC1`, the B-score result is “inactive”.
For `COc1ccc(C(=O)N(Cc2ccccc2)c2ccc(C)cc2)cc1S(=O)(=O)N1CCOCC1`, the B-score is -0.58.
As to `Cc1ccc(Cc2nnc(SCC(=O)Nc3ccccc3C)[nH]c2=O)cc1`, the B-score result was “inactive”.
With `CC(=O)N(C1=C(Cl)C(=O)c2ccccc2C1=O)c1ccc(C(=O)O)cc1`, the B-score is -10.4 (active).
For `Cc1ccccc1C(=O)Nc1ccccc1Sc1ccccc1`, the B-score is -8.36 (active).
With `COc1ccc(CCN(C(=O)COc2ccccc2)c2nc(-c3ccccc3)cs2)cc1OC`, the B-score was -7.67 (active).
With `CSCc1cc(N2CCOCC2)nc(SCc2ccc(Cl)cc2Cl)n1`, the B-score is -0.52.
As for `CN(c1ccc(OCC(=O)O)cc1)S(=O)(=O)c1ccc2ccccc2c1`, the B-score is -1.18.
In the case of `Cc1ccc2nc(COc3ccc(N(C)S(=O)(=O)c4ccccc4)cc3)cc(=O)n2c1`, the B-score entry was “inactive”.
Under `COc1ccc2c(c1)O/C(=C\c1ccccc1O)C2=O` stands -0.61.
Turning to `CSc1nc2ccccc2c(=O)n1Cc1ccc(F)cc1`, the B-score entry was “inactive”.
Under `CSc1ccccc1NC(=O)c1cnc2sc(C)cn2c1=O` stands “inactive”.
As to `COc1cccc(CC(=O)Nc2nc(-c3ccc(OC)c(OC)c3)cs2)c1`, the B-score entry was “inactive”.
As for `O=C(CNC(=O)c1ccccc1)NCC(=O)OCC(=O)c1ccccc1` (Bz-Gly-Gly-OPac), the B-score result was “inactive”.
As to `CN(Cc1ccccc1)C(=O)CCc1ccccc1`, the B-score is -0.03.
On to `COc1ccc(S(=O)(=O)N2CCOC23CCN(S(=O)(=O)c2ccc([N+](=O)[O-])cc2)CC3)cc1`, for which the B-score is -0.03.
On to `CCOC(=O)C(Cc1ccc(N)cc1)N1C(=O)c2ccccc2C1=O` (configuration not stated), for which the B-score entry is “inactive”.
As to `O=C(CN1CCN(c2ccc(Cl)cc2)CC1)NCc1cccs1`, the B-score was -0.84.
On to `CC(C)N(Cc1nnc(-c2ccc(Cl)cc2)o1)C(=O)C1=COCCO1`, for which the B-score is -1.82.
On to `CCN(C(=O)CSc1nnc(-c2ccc(OC(F)F)cc2)n1N)C1CCS(=O)(=O)C1` (configuration not stated), for which the B-score was -0.14.
Consider `Cc1ccc(S(=O)(=O)N2CCOCC2)cc1C(=O)Nc1ccccc1N1CCCC1`, for which the B-score was -6.63 (active).
Under `CC(C)(C)n1nnnc1C(c1ccc(Cl)cc1)N1CCSCC1` (configuration not stated) stands “inactive”; under `C#CCNC(=O)[C@H](Cc1ccc(C(=O)c2ccccc2)cc1)NC(=O)OC(C)(C)C`, “inactive”; under `CCOC(=O)CSC1=C(C#N)C(c2ccco2)C(C(=O)OCc2ccccc2)=C(C)N1` (configuration not stated), -2.55.
